PubChem BioAssay (NCATS)
Records with an inconclusive call do not appear. Active and inactive are the calls of the source. Unless noted, calls come from the whole dose curve; as a rule, active = well fitted curve in the direction sought with a large enough effect; inconclusive = small, poorly fitted or top-dose-only effect, or another doubt; inactive = no such curve, though single readings can be large; an effect the other way counts as inactive or inconclusive.

Tests used:
[1] = Cell Viability - LYMP2-001 (AID 921);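 note: series mostly up to about 92 µM; cells exposed to compound for 24 h at 37 °C; nearly all actives have a fitted effect of over 70% in size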
Method in brief: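 CellTiter-Glo luminescence (intracellular ATP) after 24 hr compound exposure at 37 C, 2500 lymphoblastoid cells/well in complete medium. AC50 fitted with standard Hill equation; tetraoctylammonium bromide positive control.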

[2] = MultiTox-Fluor Cytotoxicity Assay - LYMP1-001 - Dead Cells (AID 946);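 note: cells exposed to compound for 16 h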
Method in brief: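 LYMP1-001 lymphoblastoid cells (2500/well) treated 16 h at 37 C. Dead-cell protease cleavage of bis-AAF-R110 read at Ex/Em 485/520. Normalized to DMSO and 15 uM tetraoctylammonium bromide; AC50 from Hill fits.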

[3] = MultiTox-Fluor Cytotoxicity Assay - LYMP1-001 - Live Cells (AID 947)
[4] = Cell Viability - LYMP1-002 - Assay at 16 hr (AID 948)
Method in brief: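 LYMP1-002 human lymphoblastoid cells, 2500/well; 5 hr 37 C; cpd 16 hr 37 C; CellTiter-Glo 30 min RT; luminescence (ATP). Concentration-response, Hill-fit AC50. Pos ctrl tetraoctylammonium bromide.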

[5] = MultiTox-Fluor Cytotoxicity Assay - LYMP1-002 - Live Cells (AID 955);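 note: cells exposed to compound for 16 hours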
Method in brief: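 Human lymphoblastoid LYMP1-002 cells, 2500/well, treated 16 h at 37 C in complete medium. Live-cell protease activity via GF-AFC fluorescence (Ex/Em 405/510) after 60 min reagent incubation; AC50 from Hill fits.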

[6] = Confirmation and Secondary Assay for Modulators of Hemoglobin Beta Chain Splicing at IVS2 705 locus (AID 930);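 note: HeLa cells stably expressing the EGFP-705 splicing reporter; GFP fluorescence per well restored by corrected splicing of the IVS2-705 intron in EGFP; series mostly up to about 46 µM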
Method in brief: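 First, HeLa EGFP-705 cells are seeded at 500/well in Optimem with 2% FCS and left overnight. Next, compound or DMSO is added for 2 days. Finally wells are laser-scanned and total peak GFP intensity scored.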

[7] = target: Muscarinic acetylcholine receptor M1 (Rattus norvegicus) (UniProt P08482); assay: qHTS Assay for Antagonists of Acetylcholine Muscarinic M1 Receptor: Kinetic Measurement of Intracellular Calcium Response (AID 943); note: series mostly up to about 35 µM; nearly all actives have a fitted effect of over 75% in size
Method in brief: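 CHO cells expressing rat M1 receptor, Fluo-4 loaded, preincubated 10 min with compound, then stimulated with EC80 carbachol (100 nM final). Kinetic calcium fluorescence over 4 min; response taken as peak over basal signal.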

[8] = target: Muscarinic acetylcholine receptor M1 (Rattus norvegicus) (UniProt P08482); assay: qHTS Assay for Antagonists of Acetylcholine Muscarinic M1 Receptor: Measurement of IP-One Response (AID 944); note: nearly all actives have a fitted effect of over 75% in size
Method in brief: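 CHO cells stably expressing rat M1, pretreated 10 min with compound, then stimulated 30 min with carbachol at EC80 (200 nM) in LiCl-containing buffer pH 7.4; IP1 accumulation read by HTRF competition (665/620 nm).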

[9] = target: Pyruvate kinase (Leishmania mexicana) (UniProt Q27686); assay: qHTS Validation Assay for Inhibitors of Leishmania Mexicana Pyruvate Kinase (AID 945)
Method in brief: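 qHTS eight-point titrations against 0.2 nM LmPYK (E451W) in imidazole buffer pH 7.2 with 0.5 mM PEP, 0.1 mM ADP; 1 h, room temperature. Readout: PKLight luminescence, normalized to neutral DMSO wells.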

[10] = target: Pyruvate kinase PKM (Homo sapiens) (UniProt P14618); assay: qHTS Assay for Activators of Human Muscle Pyruvate Kinase (AID 954; active = well fitted curve in the direction sought with a large enough effect, not every such curve was filed as active)
Method in brief: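 Purified human PKM2 (0.1 nM) with 0.5 mM PEP (Km) and 0.1 mM ADP in 50 mM imidazole pH 7.2, KCl, MgCl2, 1 h at room temperature; ATP formed read by coupled luciferase luminescence. Normalized to no-enzyme/110 uM thiadiazolimine inhibition; 0.3 nM enzyme column for activation.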

Measured: outcome

Chain of Muscarinic acetylcholine receptor M1 (Rattus norvegicus) (P08482 whole entry, looked up): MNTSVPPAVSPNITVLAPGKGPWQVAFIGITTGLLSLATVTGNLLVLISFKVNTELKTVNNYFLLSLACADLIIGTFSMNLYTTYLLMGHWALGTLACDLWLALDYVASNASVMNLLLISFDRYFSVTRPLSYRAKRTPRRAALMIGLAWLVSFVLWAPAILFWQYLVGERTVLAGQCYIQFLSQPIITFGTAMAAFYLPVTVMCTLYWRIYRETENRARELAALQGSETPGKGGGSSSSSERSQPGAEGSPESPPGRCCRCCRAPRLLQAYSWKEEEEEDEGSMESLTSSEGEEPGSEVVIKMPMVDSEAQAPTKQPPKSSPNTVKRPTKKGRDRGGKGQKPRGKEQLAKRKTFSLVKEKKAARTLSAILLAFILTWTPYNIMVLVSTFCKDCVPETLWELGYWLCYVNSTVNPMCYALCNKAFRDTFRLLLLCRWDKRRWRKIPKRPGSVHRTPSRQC
Chain of Pyruvate kinase PKM (Homo sapiens) (P14618 whole entry, looked up): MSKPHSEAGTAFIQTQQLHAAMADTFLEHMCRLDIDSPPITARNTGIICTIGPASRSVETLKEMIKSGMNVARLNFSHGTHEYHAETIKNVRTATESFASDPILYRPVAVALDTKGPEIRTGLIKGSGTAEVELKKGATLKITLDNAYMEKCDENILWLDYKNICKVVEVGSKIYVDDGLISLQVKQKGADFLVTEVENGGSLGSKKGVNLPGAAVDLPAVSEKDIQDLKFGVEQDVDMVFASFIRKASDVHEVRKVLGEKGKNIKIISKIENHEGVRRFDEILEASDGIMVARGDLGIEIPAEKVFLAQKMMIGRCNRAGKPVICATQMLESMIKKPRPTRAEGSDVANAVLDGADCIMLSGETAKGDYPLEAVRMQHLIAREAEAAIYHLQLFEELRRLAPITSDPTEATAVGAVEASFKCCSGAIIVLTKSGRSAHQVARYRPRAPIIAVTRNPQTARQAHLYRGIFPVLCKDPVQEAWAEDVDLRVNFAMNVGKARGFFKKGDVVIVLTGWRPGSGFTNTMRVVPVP
Chain of Pyruvate kinase (Leishmania mexicana) (Q27686 2-499 E452W): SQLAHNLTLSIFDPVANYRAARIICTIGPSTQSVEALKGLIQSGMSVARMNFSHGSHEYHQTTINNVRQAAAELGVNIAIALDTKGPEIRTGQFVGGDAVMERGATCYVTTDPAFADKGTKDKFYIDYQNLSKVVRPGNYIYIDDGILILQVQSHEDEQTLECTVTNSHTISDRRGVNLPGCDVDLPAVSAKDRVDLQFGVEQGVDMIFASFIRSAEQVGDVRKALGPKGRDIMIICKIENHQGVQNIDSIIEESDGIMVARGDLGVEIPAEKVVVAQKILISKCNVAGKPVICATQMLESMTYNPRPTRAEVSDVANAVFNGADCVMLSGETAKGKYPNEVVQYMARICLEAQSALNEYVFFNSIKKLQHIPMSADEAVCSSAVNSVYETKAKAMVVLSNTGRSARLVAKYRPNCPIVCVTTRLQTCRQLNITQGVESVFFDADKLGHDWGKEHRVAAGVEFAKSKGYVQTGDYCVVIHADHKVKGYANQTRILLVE

CCCCCC(N)=O
inactive: [1] | [2] | [3] | [4] | [5]

FC(F)(F)C(Cl)Br (stereo not given)
inactive: [1] | [2] | [3] | [4] | [5]

O=C1C(c2[nH]c3ccccc3c2O)=Nc2ccccc21
inactive: [1] | [2] | [3] | [4] | [5]

Cc1cc(C)nc(NS(=O)(=O)c2ccc(N)cc2)n1
inactive: [1] | [6] | [2] | [3] | [4] | [5]

CC(=O)Nc1cccc(O)c1
inactive: [1] | [6] | [2] | [3] | [4] | [5]

Cn1c(=O)c2c(ncn2CCO)n(C)c1=O
inactive: [6]

NC(N)=NS(=O)(=O)c1ccc(N)cc1
inactive: [6]

OC(CCN1CCCC1)(c1ccccc1)C1CCCCC1 (stereo not given)
inactive: [6]

CC1CC(OC(=O)c2ccccc2O)CC(C)(C)C1 (stereo not given)
inactive: [1] | [6] | [2] | [3] | [4] | [5]

NS(=O)(=O)c1cc(C2(O)NC(=O)c3ccccc32)ccc1Cl (stereo not given)
inactive: [6]

CC(=O)Nc1ccc(C(=O)O)cc1
inactive: [1] | [2] | [3] | [4] | [5]

NCc1ccc(S(N)(=O)=O)cc1
inactive: [6]

Cc1c(N(C)C)c(=O)n(-c2ccccc2)n1C
inactive: [1] | [2] | [3] | [4] | [5]

CNCc1ccccc1
inactive: [6]

CCCC(O)C(CC)CO (stereo not given)
inactive: [1] | [2] | [3] | [4] | [5]

CCCCOC(=O)c1ccc(N)cc1
inactive: [1] | [6] | [2] | [3] | [4] | [5]

COc1ccccc1OCC(O)CO (stereo not given)
inactive: [6]

Cc1cc(=O)[nH]c(=S)[nH]1
inactive: [1] | [6] | [2] | [3] | [4] | [5]

C/C=C/C(=O)N(CC)c1ccccc1C
inactive: [6]

CC(=O)Nc1ccccc1
inactive: [1] | [6] | [2] | [3] | [4] | [5]

O=C(O)CCCCC1CCSS1 (stereo not given)
inactive: [1] | [6] | [2] | [3] | [4] | [5]

O=C(c1ccccc1)C(O)c1ccccc1 (stereo not given)
inactive: [1] | [2] | [3] | [4] | [5]

CCCCCCCC(=O)OCC(COC(=O)CCCCCCC)OC(=O)CCCCCCC
inactive: [1] | [2] | [3] | [4] | [5]

O=c1[nH]cnc2nc[nH]c12
inactive: [6]

CC(=O)NS(=O)(=O)c1ccc(N)cc1
inactive: [1] | [6] | [2] | [4] | [5]

Cc1[nH]c(C)c(Cl)c(=O)c1Cl
inactive: [6]

CCN(CC)C(=O)c1cccc(C)c1
inactive: [1] | [6] | [2] | [3] | [4] | [5]

Nc1ccc(S(=O)(=O)c2ccc(N)cc2)cc1
inactive: [1] | [6] | [2] | [3] | [4] | [5]

C=CCNC(N)=S
inactive: [1] | [2] | [3] | [4] | [5]

O=C(CCBr)N1CCN(C(=O)CCBr)CC1
inactive: [6]

COc1ccc2cc(CCC(C)=O)ccc2c1
inactive: [6]

CC(=O)OCC(COC(C)=O)OC(C)=O
inactive: [1] | [6] | [2] | [3] | [4] | [5]

Cc1cccc(C(=O)O)c1O
inactive: [6]

COc1ccc(O)cc1
inactive: [1] | [2] | [3] | [4] | [5]

NC(=O)CC[C@@H](N)C(=O)O
inactive: [7] | [8] | [9] | [10]

CN1C(C)(C)CCCC1(C)C
inactive: [7] | [8] | [9] | [10]

O=C1c2cccc(O)c2C(=O)c2c(O)cccc21
inactive: [2] | [3] | [4] | [5]
